Laboratory results as given in PubChem BioAssay AID1851 (National Center for Advancing Translational Sciences (NCATS), 2009).
Where “and” joins values, the source holds several entries; their conditions need not be identical. Equal entries are not always repeated. Out of some 16,000 compounds screened, about 5,800 (36%) were called active. About 23% were inconclusive and are not listed. Calls follow the shape of the dose curve; as a rule, active = well fitted curve in the direction sought with a large enough effect; inconclusive = small, poorly fitted or top-dose-only effect, or effect the other way; inactive = no such curve, though single readings can be large or run the other way. This is one part of the list. Some compounds were tested as several samples or in several runs, with calls that do not always agree.

What follows are molecules tested against Cytochrome P450 2C19 (Homo sapiens) (UniProt P33261) (assay: Cytochrome panel assay with activity outcomes). Settings: recombinant CYP, pro-luciferin dealkylation, luminescence, p450-cyp2c19; series mostly up to 57.1 µM; activity, negative = inhibition: at the top concentration.
% is scaled to controls: 0 for no effect and ±100 for the full control effect.

Cytochrome P450 2C19 (Homo sapiens), sequence (P33261 whole entry, looked up): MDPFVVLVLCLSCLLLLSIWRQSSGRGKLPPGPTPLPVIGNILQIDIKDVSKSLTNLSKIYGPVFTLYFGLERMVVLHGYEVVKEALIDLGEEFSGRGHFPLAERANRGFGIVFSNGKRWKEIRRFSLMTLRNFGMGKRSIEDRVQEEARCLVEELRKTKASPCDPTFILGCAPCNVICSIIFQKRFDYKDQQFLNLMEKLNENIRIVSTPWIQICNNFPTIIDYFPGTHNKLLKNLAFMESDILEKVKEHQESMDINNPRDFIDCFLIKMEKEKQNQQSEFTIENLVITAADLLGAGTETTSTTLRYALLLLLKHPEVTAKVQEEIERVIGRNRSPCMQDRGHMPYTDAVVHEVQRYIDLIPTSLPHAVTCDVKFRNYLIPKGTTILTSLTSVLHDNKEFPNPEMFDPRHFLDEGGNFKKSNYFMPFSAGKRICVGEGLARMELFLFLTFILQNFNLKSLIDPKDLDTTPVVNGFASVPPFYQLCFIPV

For `O=C(Nc1ccccc1)N1CCCC2(CCNCC2)C1`, which “activity, negative = inhibition” value is on record?
Its value is 8.07% (inactive).

For `Nc1cc(=O)[nH]c(N)n1`, which “activity, negative = inhibition” value is on record?
Its value is 27.3% (inactive).

For `CCN(CC)S(=O)(=O)c1cccc(C(=O)N[C@H](C(=O)OCC(=O)NC(=O)NC)C(C)C)c1`, which AC50 is on record?
The AC50 was 7.94 µM (active).

Which AC50 does the source give for `CCN1CCN(C(=S)c2ccc(Br)cc2)CC1` here?
The AC50 was 7.94 µM (active).

`O=C(/C=C/c1ccc(Br)cc1)NC1CCCCCC1` was tested. Which “activity, negative = inhibition” value did it give?
The value was -28.3% (inactive).

`COc1ccc(-n2c(=O)cnc3cnc(OC)nc32)cc1` was tested. Which “activity, negative = inhibition” value did it give?
The value was 8.17% (inactive).

`CC(C)c1cc(CN(C)C)c(O)c(C(C)(C)C)c1` was tested. Which activity, negative = inhibition did it give?
The activity, negative = inhibition was -2.3% [at 11.4 µM] (inactive).

Which AC50 does the source give for `O[C@@H](C1=C/C(=C\c2ccncc2)c2ccccc21)c1ccncc1` here?
The AC50 was 0.158 µM (active).

How did the AC50 turn out when `COc1ccc(Nc2nc(N)nc(CSc3n[nH]c(-c4ccccc4)n3)n2)cc1` was run?
Its AC50 is 10 µM (active).

Which AC50 does the source give for `C[C@H](CO)NC(=O)[C@H](C)[C@H]1C[C@]1(C)[C@H](NC(=O)OCc1ccccc1)c1ccccc1` here?
The AC50 was 0.631 µM (active).

Which AC50 does the source give for `Cc1noc(C)c1-c1nccc(NCc2cccnc2)n1` here?
The AC50 was 25.1 µM (active).

`CC(=O)N1CCC2(CCN(Cc3ccncc3)CC2)CC1` was tested. Which “activity, negative = inhibition” value did it give?
The value was 2.56% (inactive).

How did the “activity, negative = inhibition” value turn out when `Cc1cnc(CNc2ncnc3ccc(-c4cccc(NS(C)(=O)=O)c4)cc23)cn1` was run?
The value was -33.4% (inactive).

With `Cc1ccc(OCCCC(=O)Nc2ccccc2C(F)(F)F)cc1` as the molecule, how does the AC50 read?
Its AC50 is 6.31 µM (active).

`CCCCN1C(=O)CC(Sc2ccccc2C(=O)O)C1=O` (stereo not given) was tested. Which “activity, negative = inhibition” value did it give?
The value was -28.3% (inactive).

`O=C(O)CCC(=O)c1ccc2ccc3cccc4ccc1c2c34` was tested. Which activity, negative = inhibition did it give?
Its activity, negative = inhibition is 25.1% [at 11.4 µM] (inactive).

For `CC(C)(C)C(=O)[C@H]1[C@H](c2ccccc2)[C@@]2(N=C(c3ccccc3)OC2=O)C2c3ccccc3C=NN21` (stereo not given in full), which AC50 is on record?
The AC50 was 1.12 µM (active).

For `Cc1ccccc1-c1nc(Nc2ccncc2)c2ccccc2n1`, which “activity, negative = inhibition” value is on record?
Its value is -38% (inactive).

For `CCN(CC)c1ccc(SS(=O)(=O)O)cc1`, which AC50 is on record?
The AC50 was 7.08 µM (active).

How did the AC50 turn out when `Cc1ccc(-c2nn(-c3ccccc3)cc2/C=N/NS(=O)(=O)c2ccccc2)cc1` was run?
Its AC50 is 8.91 µM (active).

For `COc1cc2c(cc1OC)C(C(=O)N1CCN(c3ccccn3)CC1)C(c1cccs1)N(C)C2=O` (stereo not given), which “activity, negative = inhibition” value is on record?
Its value is -24.5% (inactive).

With `COC(=O)N1CCC2(CCN(Cc3ccccc3OC)CC2)CC1` as the molecule, how does the “activity, negative = inhibition” value read?
Its value is -39% (inactive).

How did the “activity, negative = inhibition” value turn out when `CCCS(=O)(=O)N1CCCC(C(=O)NCCN2CCC(Cc3ccccc3)CC2)C1` (stereo not given) was run?
The value was -20.6% (inactive).

For `COc1ccccc1N1CCN(c2nc(-c3ccccc3)cc(C(F)(F)F)n2)CC1`, which AC50 is on record?
The AC50 was 1 µM (active).

How did the “activity, negative = inhibition” value turn out when `CCc1cc2c(nc1CC)CCN(CC/C(C)=N/O[C@@H](C)c1cn([C@@H]3COC[C@@H]3O)nn1)C2` was run?
Its value is 14.6% [at 11.4 µM] (inactive).

Which AC50 does the source give for `O=C(O)CC(O)C(=O)O` (stereo not given) here?
The AC50 was “inactive”.

With `C=CCn1c(Cc2c[nH]c3ccccc23)nnc1SCC(=O)NCc1ccccc1` as the molecule, how does the AC50 read?
Its AC50 is 25.1 µM (active).

`COC(=O)c1sccc1NC(=O)CN(C)NS(=O)(=O)c1ccc(F)cc1` was tested. Which AC50 did it give?
Its AC50 is 14.1 µM (active).

Which AC50 does the source give for `C[C@@H](C(=O)NCCF)[C@H]1C[C@]1(C)[C@H](NC(=O)OCc1ccccc1)c1ccccc1` here?
The AC50 was 1.26 µM (active).

With `COc1ccc(/C=C2\SC(=O)N(CCNC(=O)C3CC(=O)N(c4ccccc4)C3)C2=O)cc1` (stereo not given) as the molecule, how does the AC50 read?
The AC50 was 14.1 µM (active).

`c1cnc(N2CCN(Cc3ccc4c(c3)OCO4)CC2)nc1` was tested. Which AC50 did it give?
Its AC50 is 2 µM (active) and 631 nM (active) and inactive.

`N#C/C(=C\c1ccc(Cl)cc1)c1nc2ncccc2[nH]1` was tested. Which AC50 did it give?
The AC50 was 25.1 µM (active).

For `CN(C)c1ccc(-c2cc(Nc3ccc(F)cc3)ncn2)cc1`, which AC50 is on record?
The AC50 was 2 µM (active).

How did the “activity, negative = inhibition” value turn out when `O=c1c(-c2ccc(F)cc2)nc2cnc(Nc3ccccc3)nc2n1Cc1cccs1` was run?
The value was -8.61% (inactive).

With `O=C(Nc1ccc(F)cc1F)c1cccn1-c1ncc(C(F)(F)F)cc1Cl` as the molecule, how does the AC50 read?
Its AC50 is 10 µM (active).

With `COc1cc(-c2ccc(N=Nc3ccc4c(S(=O)(=O)O)cc(S(=O)(=O)O)c(N)c4c3O)c(OC)c2)ccc1N=Nc1ccc2c(S(=O)(=O)O)cc(S(=O)(=O)O)c(N)c2c1O` as the molecule, how does the AC50 read?
Its AC50 is 3.98 µM (active).

`COc1ccc(C(=O)N2CCC3(CC2)CCN(c2ncccn2)CC3)cc1` was tested. Which “activity, negative = inhibition” value did it give?
The value was -25.9% (inactive).

Which “activity, negative = inhibition” value does the source give for `O=C(NCC1CCCO1)c1onc(CSc2ccccc2F)c1C(=O)O` (stereo not given) here?
Its value is 37.7% (inactive).

`C/C(CCN1CCCCc2nc(C)c(C)cc21)=N\O[C@@H](C)CN1CCCc2nc(C)c(C)cc21` was tested. Which activity, negative = inhibition did it give?
Its activity, negative = inhibition is 25.7% [at 11.4 µM] (inactive).

For `CCOC(=O)NC(NC(=O)OCC)C(=O)c1ccc(F)cc1`, which “activity, negative = inhibition” value is on record?
The value was -29.8% (inactive).

With `Nc1nc(N)nc(CC(=O)O)n1` as the molecule, how does the activity, negative = inhibition read?
Its activity, negative = inhibition is -6.24% [at 11.4 µM] (inactive).

For `O=C(Oc1ccccc1)N1CCC2(CC1)CCN(c1cccc(-c3ccccc3)c1)CC2`, which “activity, negative = inhibition” value is on record?
Its value is 7.79% (inactive).

`CO[C@H]1COC(=O)CCC[C@@H](C)[C@H](OC)COC(=O)[C@@H](C)NC(=O)C/C=C\[C@@H]1C` was tested. Which activity, negative = inhibition did it give?
The activity, negative = inhibition was 31.3% [at 11.4 µM] (inactive).

How did the AC50 turn out when `C=CC(=O)NC(NC(=O)C=C)c1ccc(Br)cc1` was run?
The AC50 was 15.8 µM (active).

How did the “activity, negative = inhibition” value turn out when `CN1CCN(c2ncc3nc(-c4cn(C)c5ccccc45)c(=O)n(-c4ccccc4)c3n2)CC1` was run?
Its value is -27.7% (inactive).

`CCOc1ccc(OCCOc2ncnc3ccccc23)cc1` was tested. Which AC50 did it give?
Its AC50 is 10 µM (active).

With `CC(=O)OCC(=O)[C@]12OC(C)(C)O[C@@H]1C[C@H]1[C@H]3CC=C4C[C@@H](O)CC[C@]4(C)[C@H]3CC[C@]12C` as the molecule, how does the activity, negative = inhibition read?
Its activity, negative = inhibition is 4.13% [at 11.4 µM] (inactive).

With `FC(F)(F)c1ccccc1-c1nc(NCc2cccs2)c2ccccc2n1` as the molecule, how does the AC50 read?
Its AC50 is 7.94 µM (active).

`COC(=O)C(NC(=O)c1ccccc1)=C1C=C(C)OC(C)=C1` was tested. Which AC50 did it give?
Its AC50 is “inactive”.

With `O=c1c2ccccc2sc2c(CO)ccc(NCCN3CCCCC3)c12` as the molecule, how does the activity, negative = inhibition read?
Its activity, negative = inhibition is -24.6% [at 11.4 µM] (inactive).

How did the “activity, negative = inhibition” value turn out when `C[C@]1(c2ccccc2)O[C@@H]2C[C@@H]3[C@@H]4CCC5=CC(=O)C=C[C@@]5(C)[C@]4(F)[C@H](O)C[C@]3(C)[C@@]2(C(=O)CO)O1` was run?
The value was -7.02% [at 11.4 µM] (inactive).

For `O=[N+]([O-])c1ccc(N2CCN(CCOc3nonc3-c3ccccc3)CC2)c(Cl)c1`, which AC50 is on record?
Its AC50 is 4.47 µM (active).

With `FC(F)(F)c1ccccc1-c1ccc2ncnc(NCc3cccnc3)c2c1` as the molecule, how does the AC50 read?
The AC50 was 0.00794 µM (active).

`Cc1ccc(-c2nn(C)c(=O)c3ccccc23)cc1CNC(=O)Cn1nc(-c2ccccc2)c2ccccc2c1=O` was tested. Which AC50 did it give?
Its AC50 is 7.94 µM (active).

With `CCC(C)C(NS(=O)(=O)c1ccc(C)cc1)C(=O)Oc1ccc2c3c(c(=O)oc2c1)CCC3` (stereo not given) as the molecule, how does the AC50 read?
The AC50 was 3.98 µM (active).

Which AC50 does the source give for `COc1cccc(Cn2c(=O)c(CCc3ccccc3)nc3cnc(N(C)C)nc32)c1` here?
The AC50 was 0.794 µM (active).

`OC(CNCc1ccc(F)cc1)(c1ccc(F)cc1)c1ccc(F)cc1` was tested. Which AC50 did it give?
The AC50 was 7.94 µM (active).

`N#CCSc1ncnc2c1cnn2CCO` was tested. Which “activity, negative = inhibition” value did it give?
The value was -21.2% (inactive).

For `N#Cc1cccc(NC(=O)N2CCC3(CC2)CCN(C(=O)c2cccc(F)c2)CC3)c1`, which “activity, negative = inhibition” value is on record?
Its value is -25.9% (inactive).

For `Cc1noc(C)c1C(=O)N1CCC2(CCCN(C(c3ccccc3)c3ccccc3)C2)CC1`, which “activity, negative = inhibition” value is on record?
Its value is -32.8% (inactive).

With `COc1cc(C)ccc1OCCCOc1ccccc1Br` as the molecule, how does the AC50 read?
Its AC50 is 0.501 µM (active).

For `COCc1cc(=O)[nH]c2cc(NC(=O)C(F)(F)F)c(C)cc12`, which “activity, negative = inhibition” value is on record?
The value was -32.6% (inactive).

Which AC50 does the source give for `CCOc1ccccc1Oc1coc2cc(OC)ccc2c1=O` here?
The AC50 was 2.82 µM (active).

For `Cn1cccc1C(=O)N1CCC2(CC1)CCN(C(c1ccccc1)c1ccccc1)CC2`, which “activity, negative = inhibition” value is on record?
Its value is -14.1% (inactive).

How did the activity, negative = inhibition turn out when `CO[C@H]1COC(=O)[C@H](C)COC(=O)[C@@H](Cc2ccccc2)NC(=O)C/C=C\[C@H]1C` was run?
Its activity, negative = inhibition is -17.9% [at 11.4 µM] (inactive).
